# Publication PMC4336329 (PLoS ONE, 2015)
# Out of some 310,000 compounds screened, about 14,000 (4.5%) showed an effect of 50% or more. The effect is printed as a negative number. The sample as a whole holds a higher share of strong results than the screen did.
# Target: human ether-à-go-go-related gene (hERG) potassium channel (human, UniProt Q12809)
# Assay: primary screen, population patch clamp on CHO cells stably expressing hERG; higher = less effect of the substance
# 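Note: peak tail current of the secondary pulse compared with the same well before compound.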
# Sequence of human ether-à-go-go-related gene (hERG) potassium channel (Q12809 whole entry, looked up): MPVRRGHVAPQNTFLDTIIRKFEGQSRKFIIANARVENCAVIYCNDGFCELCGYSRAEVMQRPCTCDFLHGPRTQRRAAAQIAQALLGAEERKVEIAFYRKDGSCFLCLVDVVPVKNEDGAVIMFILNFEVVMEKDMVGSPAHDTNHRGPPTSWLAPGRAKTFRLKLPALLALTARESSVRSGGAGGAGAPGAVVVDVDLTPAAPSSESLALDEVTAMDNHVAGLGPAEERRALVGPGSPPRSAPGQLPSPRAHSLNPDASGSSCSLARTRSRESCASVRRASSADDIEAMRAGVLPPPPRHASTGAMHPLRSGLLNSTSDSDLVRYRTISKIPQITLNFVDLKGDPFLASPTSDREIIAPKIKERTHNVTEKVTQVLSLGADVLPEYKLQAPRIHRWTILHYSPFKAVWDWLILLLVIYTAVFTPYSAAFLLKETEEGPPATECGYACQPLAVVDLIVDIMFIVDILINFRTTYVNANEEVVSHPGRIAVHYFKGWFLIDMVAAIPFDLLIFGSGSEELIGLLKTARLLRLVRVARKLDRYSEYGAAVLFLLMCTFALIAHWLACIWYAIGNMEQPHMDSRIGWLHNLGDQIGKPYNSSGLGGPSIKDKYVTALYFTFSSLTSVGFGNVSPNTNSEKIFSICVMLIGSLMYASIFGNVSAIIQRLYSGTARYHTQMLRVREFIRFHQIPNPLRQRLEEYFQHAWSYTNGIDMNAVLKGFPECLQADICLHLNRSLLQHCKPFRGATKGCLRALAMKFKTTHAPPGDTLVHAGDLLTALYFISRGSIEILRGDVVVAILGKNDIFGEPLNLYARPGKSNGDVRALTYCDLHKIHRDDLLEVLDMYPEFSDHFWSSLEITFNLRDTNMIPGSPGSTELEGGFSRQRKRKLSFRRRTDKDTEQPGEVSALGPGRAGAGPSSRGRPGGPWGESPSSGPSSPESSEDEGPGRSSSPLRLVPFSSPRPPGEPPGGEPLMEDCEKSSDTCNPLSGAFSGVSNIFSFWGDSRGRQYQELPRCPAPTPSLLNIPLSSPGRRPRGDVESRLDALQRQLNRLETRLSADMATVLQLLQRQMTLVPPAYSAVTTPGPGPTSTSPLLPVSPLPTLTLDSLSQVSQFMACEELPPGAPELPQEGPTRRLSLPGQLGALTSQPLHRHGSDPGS
row,Compound,"hERG current change (%, negative = inhibition) at 10uM [%]"
1,COC(=O)c1sc(N)c(C(=O)OC)c1CSc1nnc(-c2ccccc2Cl)n1C,-24.5
2,C=CCNC(=O)c1ccc(C2SCC(=O)N2Cc2ccccc2)cc1 (centres unmarked),6.11
3,O=C(COC(=O)c1cc[n+]([O-])cc1)Nc1ccc(Cl)cc1C(F)(F)F,24.9
4,Cc1ccc(-c2nnc(N3CCN(C(=O)COc4cccc(C)c4)CC3)c3ccccc23)cc1,-54.6
5,O=C(NC1CCCCC1)C(c1ccccc1)N1CCOCC1 (centres unmarked),9.63
6,CCOC(=O)COc1cc(O)c2c(=O)cc(-c3ccccc3)oc2c1,12
7,Cc1cc2cc(CN(Cc3ccco3)C(=O)NCc3ccccc3)c(=O)[nH]c2cc1C,-6.54
8,COc1ccc2nc(C)cc(NCc3ccc(F)cc3)c2c1,-61.6
9,[Br-].c1ccc(-c2c[n+]3c(n2-c2ccccc2)SCC3)cc1,-28.4
10,O=C(Nc1ccc(Br)cc1)c1cccc(OC(=S)N2CCOCC2)c1,17
11,Cc1ccc(NC(=S)N2CCN(S(=O)(=O)c3ccccc3)CC2)cc1C,11.6
12,COc1ccc(-c2nnc(SCC3CCCO3)n2C)cc1 (centres unmarked),0.931
13,CC1(OC(=O)CCc2ccccc2)C(=O)C=C2C=C(c3ccc(C#N)cc3)N(c3ccccc3)C=C2C1=O (centres unmarked),14.3
14,Clc1ccc(C(c2nnnn2CCc2ccccc2)N2CCSCC2)cc1 (centres unmarked),0.814
15,CCOC(=O)C1CCN(C(=O)COc2ccc(N(C)S(=O)(=O)c3ccc(C)cc3)cc2)CC1,-57.7
16,COc1ccc(CNc2ncc(-c3ccccc3)n2C)c(OC)c1OC.O=C(O)C(=O)O,-44.1
17,CCn1c(=O)cc(OCC(=O)NCCCN2CCC(C)CC2)c2ccccc21,-8.39
18,O=C(NCCCN1CCCC1)c1ccc(CS(=O)(=O)c2c(Cl)cccc2Cl)o1,-10.5
19,CC(c1ccc(F)cc1)n1c(-c2ccc3ccccc3n2)n[nH]c1=S (centres unmarked),18.1
20,CCCCNC(=O)c1nc2ncc(Br)cn2n1,-21
21,O=C(NCCCN1CCCC1=O)c1nnc(Cc2c(F)cccc2Cl)o1,1.34
22,COc1ccc([C@H]2CC(=O)C=C(c3ccc(OC(F)(F)F)cc3)C2)cc1,5.59

row,Compound,"hERG current change (%, negative = inhibition) at 10uM [%]"
1,COc1cccc(CN2CCN(C(c3ccccc3)c3ccccc3)CC2)c1O.O=C(O)C(=O)O,-64.5
2,CN(C)C(CNC(=O)CCc1c[nH]c2ccccc12)c1ccccc1 (centres unmarked),-5.7
3,COc1ccc(C2NN=C(c3ccc(C)cc3)S2)cc1 (centres unmarked),4.2
4,CC12CCC(=O)N1C(C(=O)Nc1ccc(S(=O)(=O)N3CCCCC3)cc1)CS2 (centres unmarked),-5.09
5,Cc1cc(C)c(C(=O)/C=C/c2ccc(C(C)C)cc2)c(=O)[nH]1,10
6,Cc1cccc(C)c1NC(=O)CCS(=O)(=O)c1ccc(Br)cc1,31.2
7,Cc1ccc(C#CC[N+](C)(C)CC#Cc2ccccc2)cc1.[Br-],-75.9
8,Cl.O=C(OC[C@@H]1CCCN2CCCC[C@H]12)c1cc2ccccc2oc1=O,-50.1
9,COCCn1c(=N)c(C(=O)NCCc2ccc(OC)cc2)cc2c(=O)n3cccc(C)c3nc21,-84.8
10,Br.COc1cccc(CNCC2CCCO2)c1 (centres unmarked),13.9
11,CCOC(=O)c1ccc(COC(=O)CCc2nc(-c3ccccc3)c(-c3ccccc3)o2)cc1,1.13
12,CCN(Cc1ccccc1)C(=O)c1ccccc1C,1.76
13,O=C(NCCc1ccccc1)/C(=C\c1ccc([N+](=O)[O-])cc1)NC(=O)c1ccco1,-80.7
14,CC(C)C(=O)OCC(=O)Nc1ccc(N=Nc2ccccc2)cc1,4.2
15,CC1(C)Cc2c(sc3nc(-c4cccs4)n(N)c(=O)c23)CO1,-22.5
16,CC1CCC(N(C)C2CCN(C)CC2)CC1 (centres unmarked),11.3
17,CCOc1ccccc1N(C)C(=O)CCS(=O)(=O)c1ccc2c(c1)NC(=O)CO2,5.58
18,O=C(Nc1ccccc1O)c1cccc(S(=O)(=O)N2CCOCC2)c1,17.7
19,CN(CC(N)=O)S(=O)(=O)c1ccc(F)cc1,-15.7
20,CN1CCN(CC(=O)Nc2ccc(Cl)cc2C(=O)c2ccccc2)CC1,-77.2
21,CCOC(=O)N1CCC(N2Cc3cccc(C(=O)Nc4ccc(OCC)cc4)c3C2=O)CC1,9.07
22,Fc1ccc(N2N=C(c3cccs3)CC2c2ccccc2)cc1 (centres unmarked),8.89

row,Compound,"hERG current change (%, negative = inhibition) at 10uM [%]"
1,COc1cccc(CCNCc2cccc(C(F)(F)F)c2)c1.O=C(O)C(=O)O,-3.46
2,O=C(c1cc(COc2ccc(F)cc2Cl)on1)N(CCO)Cc1cccs1,-31.6
3,COc1ccc2c(c1)[C@H]1[C@H](CO2)[C@H](c2ccccc2)[C@]2(C)C(=O)N(CC3CCCO3)CC(=O)N12 (some centres unmarked),-2.94
4,Cc1ccc(C)n1NC(=O)c1ccco1,14.8
5,Cc1cccc(C(=O)NCCN2CCCC2)c1.Cl,-0.337
6,Cc1ccc[n+](CC(=O)Nc2ccc(C)c(C)c2)c1.[Cl-],10.4
7,COc1ccc(/C=C(/NC(=O)c2ccccc2)C(=O)N/N=C/c2ccncc2)cc1,9.78
8,CC(C)CCNC(=O)C1CCN(S(=O)(=O)c2ccc(-n3cnnn3)cc2)CC1,-37.6
9,C/C(CC(=O)Nc1cc(C)ccn1)=N\NC(=O)C(=O)NC(C)C,12.5
10,O=c1[nH]c2ccc(Br)cc2c(-c2ccccc2)c1CN1CCOCC1,-65.7
11,CCN(CC)C(=O)CSc1nnc(-c2ccccc2)n1-c1ccccc1,17.8
12,Cc1cc(C)n(-c2nc(SCC(=O)O)c3c4c(sc3n2)COC(C)(C)C4)n1,2.48
13,COc1ccc(CCNC(=S)N2CCN(S(=O)(=O)c3ccccc3F)CC2)cc1,-3.68
14,O=C(NCC1CCN(Cc2ccccc2Cl)CC1)Nc1cccc(Cl)c1,-72
15,CCCCN(CC)CCNC(=O)Cn1cc2c(n1)-c1c(oc(C(=O)N3CCCC3)c1C)CC2,-27.9
16,CCCc1cc(=O)[nH]c(SCC(=O)N(CC)Cc2ccccc2)n1,7.9
17,Cc1nc2ccccc2c2oc(C(=O)N3CCC(N4CCCCC4)CC3)cc12,-38.8
18,C=CCn1c(CSc2nc3ccccc3s2)nnc1SCC(=O)NCc1ccccc1,-43.9
19,CC(C)N(C(=O)CSc1nc2ccccc2n1Cc1ccc(F)cc1)C(C)C,-27.3
20,O=C(c1cccc([N+](=O)[O-])c1)c1ccc2c(c1)OCCOCCOCCOCCO2,-69.8
21,CCOC(=O)C1CCN(S(=O)(=O)c2ccc(NC(=O)OC)cc2)CC1,-56.5
22,O=C(NC1CC1)C1CCN(Cc2cnn(-c3ccccc3)c2-n2cccc2)CC1,-23.5

row,Compound,"hERG current change (%, negative = inhibition) at 10uM [%]"
1,O=C(NCC(c1ccco1)N1CCc2ccccc2C1)c1ccc([N+](=O)[O-])cc1 (centres unmarked),-58.1
2,O=C(Nc1nnc(-c2ccc(Cl)cc2)o1)Nc1ccccc1F,1.31
3,CCOC(=O)C1CCCN(C(=O)COc2ccc(N(C)S(=O)(=O)c3ccc(C)cc3)cc2)C1 (centres unmarked),-56.8
4,COc1ccc(N2CCN(CCNC(=O)Nc3ccc(Cl)cc3)CC2)cc1,-60.7
5,COc1ccc(C2=NC(C)(C)Cc3cc(OC)c(OC)cc32)cc1,-44
6,CCn1c(CSc2nc3ccccc3s2)nnc1SCC(=O)c1ccc(O)cc1O,12.2
7,Cc1cc(Cl)ccc1OCc1cn2cccnc2n1,-17.5
8,O=C1c2ccccc2C(=O)N1CCN1CCCCC1,-6.2
9,CCc1ccccc1N(CC(=O)N1CCN(c2ccccc2F)CC1)S(C)(=O)=O,0.701
10,COc1ccc(C2=NS(=O)(=O)N(C)C(C(=O)Nc3ccc4c(c3)OCO4)=C2)cc1,-4.37
11,CCC1Oc2ccccc2N(CC(=O)NCCCN2CCN(c3ccc(OC)cc3)CC2)C1=O (centres unmarked),-50.4
12,CC(=O)N1CCCc2cc(S(=O)(=O)N3CCCC(C(=O)Nc4ccccc4C)C3)ccc21 (centres unmarked),10.9
13,OCC1(CCOc2ccccc2)CCN(Cc2ccc3cccc(F)c3n2)CC1,-83
14,Cc1ccc(NS(=O)(=O)c2ccc(-c3coc(C)n3)cc2)c(C)c1,15.6
15,Cc1nc2ccc([N+](=O)[O-])cc2c(=O)n1Cc1ccc([N+](=O)[O-])cc1,-76.8
16,CC(=O)NC1CC2CCCC(C1)N2S(=O)(=O)c1ccccc1 (centres unmarked),16.3
17,O=C(c1cccc(-n2cccc2)c1)N1CCN(S(=O)(=O)c2ccccc2)CC1,-32
18,O=C(Oc1ccc(/C=N/NC(=O)c2ccccc2F)cc1)c1ccccc1,10.3
19,COc1ccccc1NC(=O)CN1CCN(CC(=O)Nc2ccc(S(N)(=O)=O)cc2)CC1,-27.8
20,O=C(Nc1ccccc1-c1nc2ccccc2s1)C1=COCCO1,0.377
